Laboratory results taken from PubChem BioAssay AID1508600 (Functional Genomics Laboratory (NCATS/FGL), 2020).
In all, about 53,000 sequences went through this assay and about 3,700 (7%) were called active. Shown is part of a subset that was picked to be rich in actives. Unmarked numbers belong to inactive results.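 The calls were made as follows: active = gene knockdowns whose robust z-score for IL-1 alpha signal is at least 2 or at most -2, so actives lie on both sides; inactive = the rest.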

assay: Components of the Cytosolic LPS Sensing Pathway: Gene Identification via Genome-wide siRNA Screen; conditions: RAW264.7 macrophages, IL-1a HTRF, actives lie on both sides, screened at 100 nM (by protocol), cells primed 5 h with Pam3CSK4 first
Excerpt: Non-canonical inflammasome activation by cytosolic LPS is a critical component of the host response to Gram-negative bacterial infection, however we lack a comprehensive understanding of the cellular processes that control this pathway. Here we describe a genome-wide siRNA screen to identify genes regulating the mouse macrophage IL-1 alpha response to cytosolic LPS.
RAW264.7 cells were maintained in complete DMEM media, comprising DMEM with 4.5 g/L glucose, 10% FBS (Gemini Bio-Products, West Sacramento, CA), 2 mM Glutamine (Lonza) and 20 mM HEPES (Lonza), hereafter complete DMEM.
The RNAi screen was conducted in 384-well format using the Ambion Silencer Mouse Genome siRNA Library (#4391425), which consists of three unique, nonoverlapping, nonpooled siRNAs for each of 17,000 gene targets. siRNA reagents ([…]) were stamped into 384-well white flat-bottom microplates (Corning, 3570) using a Velocity11 VPrep liquid handling system (Agilent) integrated into a BioCel robotic platform (Agilent) in columns 1-22, leaving columns 23-24 empty for negative (Ambion, Negative control #1) and positive (mouse Casp4) controls, respectively. The median value of each plate's negative control column was used to normalize sample wells, and the positive control was used to assess transfection efficiency and assay performance.
Lipofectamine RNAiMAX Transfection Reagent ([…]; Invitrogen) was added in […] serum-free, antibiotic-free media to plate wells using a Thermo Scientific Matrix WellMate and Microplate Stacker. Plates were incubated for 45 min at room temperature to allow for the sufficient formation of siRNA-lipid complexes. Cells were seeded at a density of 1x10^4 cells per well in 20 microL media containing 20% (vol/vol) FBS without antibiotics. The final concentration of siRNA in each well was 100 nM. Cells were cultured for 48h at 37 degrees C in 5% CO2 before addition of […] of TLR ligand Pam3CSK4 for 5 hours. The medium was then removed, replaced with […] growth media and cell were transfected with […] of LipidA and TransIT-TKO (Mirus) for 24 hour. At the end of the LipidA treatment, […] of supernatant was transferred to a 384 Greiner Bio-one non-binding low volume plate and […] of IL-1a HTRF reagent (Cisbio, 62MIL1APEH) was added and incubated at room temperature overnight. The plates were read on an EnVision plate reader (PerkinElmer). Cell viability was measured by adding 20ul Cell Titer Glo to the original plate and running a luminescence read on the EnVision. The quantified IL-1a signal for each siRNA gene-targeted well was divided by the median of the negative control wells and multiplied by 100 to achieve a negative control normalized value for each well/siRNA. This normalized value was then used to generate a robust z-score by first taking the log of each value and then by subtracting the median and dividing by the […].

Sequence | z-score
GGGUUUCAGUCUUCUUAUCTT against Olfr556 | -0.891
CCUCGACUUUUAUUUGGAUTT against Smg6 | -0.0389
GGUGGCCAAGAAUGUGAAUTT against Cxcl17 | 1.38
GGACUUCUAGAGAACUUGUTT against 2900092C05Rik | -1.7
CCCUCAUAACUAAUGCUGUTT against Pip5kl1 | -0.276
GGUGACUCUGAUUCUCAUATT against Slc22a13 | -0.176
GGUGGAGUGAUACGAAGAGTT against Radx | 1.21
GGAGUGUUUGAGAAAUACCTT against Pnpla7 | 3.32 (active)
GGAUCUGUCUACUUUUCCUTT against Hikeshi | 0.777
GGAAGAACAGAGGCAGAAGTT against Trpv3 | -0.629
GCUCAUCAAGCUGUACCUATT against Eif2b1 | 1.16
CCUCUAUGUGAGAUUUGAGTT against Mamdc2 | -0.917
AUAGUGGAACCCUUUGUACTT against Olfr1195 | -0.832
GGAAGAUCAUAAUGGACAGTT against Pcsk9 | 6.01 (active)
GGAAGUCAAGCAAAAGUUUTT against Hsd17b7 | -0.516
GGGCGACUUUAGCUUUUAUTT against Pced1b | 2.51 (active)
GGCACAUAUGAGGACUACCTT against Myl6b | 0.786
GGCAACUUAGGAGUUAGACTT against Pgam5 | 0.533
GGUAGGGACCUAUCCUUGGTT against Cramp1l | -0.518
GGUGGCUCUCCAAGUUCUATT against Uchl4 | -0.279
GCGAUAAGCAGAAUGGCAGTT against 8030462N17Rik | -0.9
GGCUUUCAGAGUUAACAAATT against Ptpn4 | -0.727
GGGUAAACUGUGGAGAAAUTT against Fam214b | -0.833

Sequence | z-score
CGCAUCUGUUUCUUUUCCCTT against 1700029P11Rik | -2.22 (active)
GCAAGAUCCGUACAUAGCATT against Wdr48 | -1.43
GGAUUCUCACAAGUAAUUCTT against Ifi203 | 0.272
GGCAGCUAAACUGUGUUAUTT against Tex11 | -1.36
GCUGAAGCAUACAUUUGUGTT against Tas2r137 | -0.226
GGAGUUACGUAGAACUACCTT against Adam25 | 0.543
GGGACUCAGUGUUUAUUGATT against Thsd4 | 0.216
GGACACCAAAGUGAAUACATT against Cdhr5 | 0.122
GGACGAGGACCAGCUAGAATT against Txn2 | -2.07 (active)
CGACAUGUAAAACUAUUGUTT against Cd300e | 0.864
GGUACCCAGCGAUCAUGCATT against Olfr1370 | -0.109
GGUAAAUAGCUGUCUUGGCTT against Cerk | -0.622
GCUGCCUCUUUCUUUGCUUTT against Pllp | -0.769
GGGCUAAAUUAAGCUUCUATT against Sowahd | -0.707
GGCCUGGAGGACUUUAUAATT against Cyp2a4 | -1.13
GGAAAAGAAGACAUUUCUCTT against Osbpl8 | -0.565
CCCAAAACUCUAGCUACUATT against Olfr824 | -3.03 (active)
UCAUUGAGAAAGGAGAAGATT against Cox17 | -0.547
GGCGACACAUUAAAAUAGUTT against Mepe | 2.19 (active)
GGUGGUUCACAAAUACUGUTT against Agtpbp1 | 0.264
GGCUGAAGAUCACCAAGAATT against Neurl1a | -0.869
GGAUGAGAACAGCAACCAGTT against Bcl7b | -2.22 (active)
GGGCAUUGUUGUUUCUAUUTT against Lhfp | -0.0841

Sequence | z-score
GGACUACGAAUACCCAUCGTT against Cck | -0.42
GCUCAUAAUUUUGACAGCUTT against Cyp51 | 0.168
CCAUUGAAAAACUGGACAGTT against Olfr1463 | 3.26 (active)
GCACAUGCCAUACAACCAUTT against Fads1 | 0.655
GGCAUGACUUCCACAUGAATT against Pdcd1 | 0.672
GGUGGCCAUCAAGAAGAUATT against Mapk7 | -0.749
GGCUAGAGAAAUAGUGUUGTT against Reep1 | 0.218
GCAUGAGGAAAAAUCUUCATT against Neurod4 | -0.158
GGAGCAUCUCCUCAUGGAUTT against Actl11 | 2.08 (active)
GACAGUGAAGGCUUGCCAUTT against 1700019M22Rik | -0.45
CCUAUAAAUGUCCUUAGUCTT against Ccdc115 | 0.127
GGCCACAAACAGAAUUAUCTT against Mrpl2 | -0.219
GCAUGAUCAAAUUGUAUCUTT against Nde1 | -2.21 (active)
CUCUAGUGUUACACUUAUUTT against Tefm | 2.83 (active)
GGCCAUCAGAGUCAACUGUTT against Immt | -0.285
GCUUCUGAUAGAUCAUAAGTT against Aoc3 | -0.276
GCCAUACUUCCCUACAAAATT against Kctd19 | 0.233
CGGCAUGAGCAGUUUAUAUTT against Col19a1 | -1.04
GGCAGAAAUUUGGAUACCATT against Plekha4 | 2.1 (active)
GCACUCAAGGUUUUACUGUTT against Satb1 | -0.356
GGUUUUGGUUUUGUGGAAUTT against Srsf5 | 1.45
GCGGCUUUGUAUACAAGUUTT against Vwc2l | 1.11
GCUUUAGUACAGGCCUCUATT against Tent4a | 0.444
